From PubChem BioAssay
Shown are actives, neighbours in structure and some others; about 7.7% of the full set was active somewhere.
RE007 growth inh: less growth of the S. pombe RE007 Vpr strain; S. pombe RE007 Vpr strain, BacTiter-Glo ATP luminescence, 24 h; Potency, µM (highest dose often 92.2 µM), without a hit: at the highest dose activity change, negative = less growth, actives largely listed as inhibitors; 360,000 compounds, 0.21% hits; active = well fitted falling curve with a large enough effect; inconclusive = small, poorly fitted or top-dose-only effect; inactive = no such curve, though single readings can be large or run the other way; also: potency is read from the fitted curve at half-maximal effect; nearly all actives have a fitted effect of over 50% in size
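Fission yeast strain RE007, carrying one chromosomally integrated HIV-1 vpr copy, was seeded at OD 0.01 in PMG+AL medium with 23 nL pinned compound. After 24 h at 30 °C and 99% humidity, viability was read by BacTiter-Glo luminescence.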
Tb PYK inh: inhibitors of Trypanosoma brucei pyruvate kinase; 410,000 compounds, 0.12% hits; Q57TT1; TbPYK enzyme, Kinase-Glo Plus ATP luminescence, 45 min; Potency, µM (series often up to 76.8 µM), without a hit: at the highest dose activity, negative = inhibition, usual class: inhibitors; also: potency is read from the fitted curve at half-maximal effect; nearly all actives have a fitted effect of over 50% in size
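Luminescent Kinase-Glo Plus end-point after 45 min room-temperature reaction of T. brucei pyruvate kinase started with 130 uM ADP (final). Buffer TEA 50 mM pH 7.2 with KCl, MgCl2, BSA, Tween-20; titration-based qHTS with fitted concentration-effect curves.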
FBPA Giardia inh: blocks Giardia fructose-bisphosphate aldolase activity; A8B2U2; purified Giardia FBPA; Potency, µM (doses to about 59.6 µM), inactives show top-dose activity, negative = inhibition, hits mostly inhibitors; 290,000 compounds, 0.71% hits; also: potency is read from the fitted curve at half-maximal effect; nearly all actives have a fitted effect of over 55% in size
Target sequence (A8B2U2 whole entry, looked up): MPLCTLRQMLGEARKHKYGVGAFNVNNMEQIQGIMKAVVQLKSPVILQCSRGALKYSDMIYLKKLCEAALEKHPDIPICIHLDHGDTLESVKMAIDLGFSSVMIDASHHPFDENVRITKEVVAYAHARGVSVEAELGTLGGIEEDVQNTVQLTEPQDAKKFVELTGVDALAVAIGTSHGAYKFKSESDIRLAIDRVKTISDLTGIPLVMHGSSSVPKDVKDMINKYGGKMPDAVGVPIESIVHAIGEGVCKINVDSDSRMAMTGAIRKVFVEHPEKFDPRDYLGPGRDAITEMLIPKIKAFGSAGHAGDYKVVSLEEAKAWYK
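40 nM FBPA preincubated 10 min at RT with compound (up to 57.5 uM final), then substrate plus GAPDH/TPI/NAD/arsenate coupling and diaphorase/resazurin added. Fluorescence read after 20 min at RT, 525/598 nm.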
Sm TGR inh: S. mansoni TGR enzyme inhibition; purified TGR, DTNB reduction, TNB absorbance 405 nm; Potency, µM (highest dose often 114 µM), for the others: top-dose activity change, negative = inhibition, actives largely listed as inhibitors; 360,000 compounds, 3% hits; also: potency is read from the fitted curve at half-maximal effect; nearly all actives have a fitted effect of over 60% in size
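TGR 20 nM + NADPH 100 uM (dispensed conc.), cpd preinc 15 min RT; start with NADPH (500 uM addition) then DTNB (15 mM addition). Kinetic TNB absorbance, 405 nm filter. Four-parameter Hill fit across titration.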
HCMV inh: blocks human cytomegalovirus replication; activity change, negative = inhibition, % at 57.5 µM; HFF cells, HCMV-luciferase reporter, 72 h; active compounds read low; 410,000 compounds, 4.5% hits; in the data active = activity change below about -60%; inconclusive = no clear call, values can overlap the other calls; inactive = above about -39%
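Cell-based, HFFs, 1000 cells/well, 16 h 37C; cpds in DMSO + HCMV-luc, MOI 1 PFU/cell; 72 h 37C; OneGlo luminescence after 5 min RT; norm. to buffer vs Salinomycin 10uM.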
FMDV inh: foot and mouth disease virus antiviral activity; FMDV antiviral cell-based qHTS; Potency, µM (top dose mostly 57.9 µM), for the others: at the highest dose activity change, negative = inhibition, usual class: inhibitors; 410,000 compounds, 1.2% hits; AID 1159524; calls by dose curve; tested in HEK293T cells; also: read-out not given here; potency is read from the fitted curve at half-maximal effect; nearly all actives have a fitted effect of over 45% in size
* = called active by the depositor; ? = inconclusive; · = no result shown; [ ] = dose if it differs, or a comment. Unless noted, calls follow the shape of the dose curve; as a rule, active = well fitted curve in the direction sought with a large enough effect; inconclusive = small, poorly fitted or top-dose-only effect, or another doubt; inactive = no such curve, though single readings can be large; an effect the other way counts as inactive or inconclusive. % is scaled to controls: 0 for no effect and ±100 for the full control effect.

SMILES	RE007 growth inh	Tb PYK inh	FBPA Giardia inh	Sm TGR inh	HCMV inh	FMDV inh
O=C(Nc1nnc(-c2ccccc2Cl)s1)c1ccccc1F	-7.0%	-7.5%	5.3%	28.2µM*	13.0	46.5%
COc1ccc(C(=O)CSc2nnc(-c3cc4ccccc4cc3O)n2Cc2ccco2)cc1	-0.2%	1.7%	12.2%	?	-25.4	?
Cc1ccc(S(=O)(=O)N2CCCN(C(C)c3nc4ccccc4c(=O)[nH]3)CC2)cc1 (stereo unspecified)	1.6%	-4.9%	·	?	-19.1	-11.5%
COc1ccc(NC(=O)N/C=C/c2ccco2)cc1	1.7%	-6.9%	-24.4%	14.1µM*	-7.4	-9.6%
CC(C)CCNc1nc2c(c(=O)[nH]c(=O)n2C)n1CC(O)COC(C)C (stereo unspecified)	-18.3%	1.9%	-0.1%	-5.2%	-65.6*	-3.2%
CC1CCN(S(=O)(=O)c2ccc3[nH]ccc3c2)CC1	·	2.5%	·	1.6%	-93.7*	46.7%
COc1ccc(C=C(C#N)C(=O)c2ccccc2)cc1	-6.4%	-8.5%	·	·	42.2	-15.0%
COc1ccc2cc1Oc1ccc(cc1)C[C@H]1c3cc(c(OC)cc3CCN1C)Oc1c(OC)c(OC)cc3c1[C@@H](C2)N(C)CC3	-7.9%	1.7%	-7.6%[21.7 µM]	35.5µM*	-66.5*	0.0%
CC(=O)Nc1ccc(NC(=O)CN2C(=O)CC(c3ccco3)Sc3ccccc32)cc1 (stereo unspecified)	·	-4.2%	·	-1.1%	-105.1*	-6.5%
Cc1ccc(C(=O)C2=C(O)C(=O)N(Cc3ccco3)C2c2cccc(Cl)c2)o1 (stereo unspecified)	0.5%	-12.6%	·	50.1µM*	10.8	39.2%
Cc1cccc(CN2CCc3nc(N4CCN(c5ccccn5)CC4)ncc3C2)c1	·	6.0%	·	-6.5%	?	14.1µM*
O=c1c(C(c2ccc(Br)cc2)c2c(O)nc3n(c2=O)CCS3)c(O)nc2n1CCS2	10.0%	-4.4%	2.6%	?	-20.4	-2.2%
COc1cc(NC(=O)c2ccc3oc(=O)c(S(=O)(=O)c4ccccc4)cc3c2)cc(OC)c1	·	-0.4%	·	4.9%	-8.8	?
Cc1ccc(-c2c(C)n3c4c(=O)n(C)c(=O)n(C)c4nc3n2CCCO)cc1	·	4.6%	·	-2.9%	-73.1*	11.2µM*
O=C1C=C(NC2=CC3OC(c4ccccc4)OCC3OC2=O)CCC1 (stereo unspecified)	-26.7%	-17.8%	5.2%	25.1µM*	26.2	17.8µM*
Cc1ccccc1CNC(=O)CCC(=O)N1CC2CCCN2c2ccccc21 (stereo unspecified)	·	1.0%	·	-10.1%	4.3	-19.3%
Cc1nc(N2CCCC2)c2c(C(=O)N3CCN(c4cccc(Cl)c4)CC3)c(C)oc2n1	·	0.0%	·	8.0%	27.5	-20.3%
Cc1cccc(C(=O)NC2(C(F)(F)F)N=C(c3ccccc3)N(Cc3ccccc3)C2=O)c1 (stereo unspecified)	·	5.7%	·	-2.0%	-35.6	-10.6%
O=C(C1CCC1)N1CCc2cc(S(=O)(=O)NCCc3ccccc3)ccc21	·	2.3%	·	-7.3%	-2.1	50.1%
COc1ccc(/C=N/Nc2ccc(C(=O)O)cc2)cc1OC	19.4%	-0.7%	0.7%	-6.2%	18.5	?
COc1ccccc1CNC(=O)Cc1csc2nc(-c3ccc(Cl)cc3)cn12	·	0.5%	·	-3.8%	-31.5	-5.9%
O=C(Nc1cccc([N+](=O)[O-])c1)OCc1ccc2c(c1)OCO2	·	·	·	·	9.4	·
O=C(CNC(=O)Cc1ccccc1)N=Nc1c(O)[nH]c2ccccc12	-19.4%	6.3%	-14.8%	3.0%	-15.7	13.3%
Cc1ccc(C(=O)N/C(=C/c2ccco2)C(=O)O)cc1	7.0%	-14.6%	0.1%	-20.5%	-0.5	-13.5%
Cc1ncc2c(c1CNS(=O)(=O)c1cccs1)CCN(C(=O)/C=C/c1cc(F)cc(F)c1)C2	·	·	·	·	·	-5.5%
SMILES	RE007 growth inh	Tb PYK inh	FBPA Giardia inh	Sm TGR inh	HCMV inh	FMDV inh
Cn1c(=O)c2c(nc(NCCO)n2CCc2ccccc2)n(C)c1=O	-11.0%	-4.3%	0.1%	0.8%	?	·
CCOC(=O)c1cnn(-c2cccc(F)c2)c1C1CCNCC1	·	5.6%	·	44.7µM*	-4.9	2.3%
CCOC(=O)CCCSc1nnc(CCCCCN2C(=O)c3cccc4cccc(c34)C2=O)o1	3.9%	-5.4%	-2.5%	3.1%	-20.4	-8.5%
CCCCCCN(C(=O)CCCCCN1C(=O)NC(c2ccccc2)C(C(=O)OCc2ccccc2)=C1C)C(C(=O)NCCCC)c1ccc(OCC(=O)OC)c(C(=O)OC)c1 (stereo unspecified)	·	·	6.4%	0.0%	-98.1*	·
CC(C)NC(=S)N/N=C/c1ccc(N2CCOCC2)cc1	-15.0%	-11.7%	-4.0%	-21.1%	-0.8	-26.3%
CC1CCN(S(=O)(=O)c2ccc3c(c2)CCN3C(=O)Nc2ccc(Br)cc2F)CC1	·	-0.9%	·	5.5%	3.5	-2.3%
COc1ccc(OC)c(N(CC(=O)NCc2ccccc2)S(=O)(=O)c2ccccc2)c1	·	0.0%	·	7.3%	4.7	27.5%
Clc1ccc(Nc2ncnc3c2cnn3-c2ccccc2)cc1	-0.3%	0.6%	?	3.0%	-19.8	3.0%
Cc1ccc(S(=O)(=O)c2c(Nc3cc(C)ccc3C)sc(C(=O)c3ccc4c(c3)OCO4)c2N)cc1	·	-6.0%	·	-16.1%	-1.8	1.6%
CCn1nc(C)c(CNC(=O)c2cc(COc3ccccc3SC)on2)c1C	-6.1%	-2.7%	·	-3.2%	-64.3*	?
COC(=O)NC(c1cccc(C)c1)[C@]1(C(C)=O)CCCC1=O (stereo partly specified)	·	·	0.5%[12.9 µM]	·	·	·
Cc1[nH]c2ccccc2c1C(=O)CSc1nc2ccccc2c(=O)n1-c1ccccc1F	·	·	-3.4%	·	-88.7*	·
NC(=S)N/N=C1\CC(n2nnnc2-c2ccccc2)C2COC1O2 (stereo unspecified)	-1.4%	?	?	?	-67.9*	10.8%
COc1cc(/C=N/NC(=O)c2c(-c3ccccc3)noc2C)ccc1O	-5.5%	-3.5%	2.6%	-2.5%	5.8	?
O=C1/C(=C/c2cccnc2)SC(=S)N1C1CCS(=O)(=O)C1 (stereo unspecified)	2.9%	0.6%	2.2%	-1.6%	?	14.1µM*
